GLD-1 RNA inh: GLD-1-TGE RNA interaction inhibition (C. elegans) | purified GLD-1 + fluorescein TGE RNA, fluorescence polarization | hit rate 0.44% among 320,000 | inhibition, % at 5.96 µM;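 active = percent inhibition above a per-plate cutoff, the plate mean of test compounds plus 3 SD, cut at about 30% in these data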;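 note: 0% = DMSO wells with GLD-1 and probe and 100% = wells lacking GLD-1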
Mcl1 Bid PPI: Mcl-1/Bid interaction inhibition | Q07820 | TR-FRET Mcl-1/Bid-Dy647 peptide binding, 1536-well | inhibition, % at 21.7 µM | hit rate 0.97% among 220,000 | AID 1021;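 active = compounds that cut the binding signal by more than half at the single screening dose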;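 note: His-tagged Mcl-1 with europium anti-His antibody binding Bid BH3 peptide; 0% = Mcl-1 plus peptide wells and 100% = peptide-only wells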
Mcl1 Noxa PPI: disrupts binding of human Mcl-1 to Noxa peptide; TR-FRET Mcl-1/Noxa peptide binding, 2 h; inhibition, % at 21.7 µM; hit rate 1.5% among 220,000; AID 1022;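 active = compounds that cut the protein-peptide binding signal by more than 50% relative to plate controls in a single-dose test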;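 note: His-tagged Mcl-1 with rhodamine Noxa BH3 peptide and terbium anti-His antibody; 0% = Mcl-1 plus Noxa peptide wells and 100% = peptide-only wells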
MCL1 BIM primary: disrupts human MCL1 binding to BIM-BH3 peptide | inhibition, % at 10.9 µM | hit rate 0.68% among 320,000 | Q07820 | GST-MCL1 / FITC-Bim-BH3 fluorescence polarization;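 active = inhibition above the mean inhibition of all tested compounds plus 3 SD, set per campaign, cut at about 40% in these data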;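 note: 0% = DMSO wells and 100% = unlabeled Bim-BH3 peptide control; higher means more loss of mP so more displacement of Bim peptide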
BCLXL inh: Bcl-xL (human) inhibition; GST-Bcl-xL / FITC-Bim BH3 peptide fluorescence polarization; inhibition, % at 10.9 µM; hit rate 0.7% among 320,000; AID 2129;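 active = inhibition above the mean of all tested compounds plus 3 SD, cutoff set per campaign, cut at about 30% in these data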;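 note: 0% = DMSO wells and 100% = unlabeled Bim-BH3 peptide competitor; inhibitors lower millipolarization by displacing the labeled peptide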
Target sequence (Q07817 whole entry, looked up): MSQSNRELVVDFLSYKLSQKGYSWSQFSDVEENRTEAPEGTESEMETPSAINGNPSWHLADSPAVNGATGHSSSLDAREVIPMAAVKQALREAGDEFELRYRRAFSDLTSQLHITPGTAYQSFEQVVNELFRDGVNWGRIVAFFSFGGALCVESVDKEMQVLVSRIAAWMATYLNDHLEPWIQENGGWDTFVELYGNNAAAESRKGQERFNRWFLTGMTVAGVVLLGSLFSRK
Bim-Mcl-1: disrupts Bim peptide binding to human Mcl-1. Q07820. Bead-based flow cytometry, Bim peptide-Mcl-1 binding. inhibition, % at 10 µM. hit rate 0.1% among 190,000. AID 1009; in the data active = inhibition above about 40%;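 note: 0% = no compound tracer wells and 100% = peptide blocker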
BCLXL inh confirm: counter-screen for MCL1 inhibitors: confirmation of human Bcl-xL inhibitors | shares compounds with MCL1 BIM primary | GST-Bcl-xL / FITC-Bim BH3 peptide FP binding | inhibition, % at 10.9 µM | hit rate 54% among 1,700;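 active = inhibition above a cutoff equal to the mean inhibition of all tested compounds plus 3 SD, cut at about 30% in these data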;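 note: 0% = DMSO wells and 100% = unlabeled Bim BH3 control peptide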
MCL1 inh confirm: confirmation of human MCL1 and BIM-BH3 interaction inhibitors; shares compounds with MCL1 BIM primary; GST-MCL1 / FITC-Bim-BH3 fluorescence polarization; hit rate 61% among 1,700; inhibition, % at 10.9 µM;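 active = inhibition above the average of all tested compounds plus 3 SD, cut at about 40% in these data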;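 note: 0% = DMSO wells and 100% = unlabeled Bim-BH3 control peptide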
* = called active by the depositor; i = inactive; nt = not tested or not shown; + = active, no number. In the library only some 2.3% were active in any assay of this set; here they are far more common.

SMILES	GLD-1 RNA inh	Mcl1 Bid PPI	Mcl1 Noxa PPI	MCL1 BIM primary	BCLXL inh	Bim-Mcl-1	BCLXL inh confirm	MCL1 inh confirm
C=CCN1CC[C@]23c4c5ccc(O)c4O[C@H]2C(=O)CC[C@@]3(O)[C@H]1C5	3	-13	-1	5	5	0	nt	nt
O=c1[nH]c(=S)[nH]c(O)c1/C=C1/C=c2ccccc2=N1	-16	nt	nt	92*	68*	nt	135*	170*
CC(C(=O)c1ccc(Cl)cc1Cl)n1cncn1 (configuration not stated)	2	nt	nt	4	4	nt	nt	nt
Nc1c2c(nc3ccccc13)CCN(Cc1ccccc1)C2	97*	nt	nt	+	167*	nt	72*	101*
N#CCCn1cc(C=C2C(=O)NC(=O)NC2=O)c(-c2ccccc2)n1	-5	-34	14	0	5	2	nt	nt
CC(C)[C@H]1C(=O)N2CCC[C@H]2[C@]2(O)O[C@](NC(=O)[C@@H]3C=C4c5cccc6[nH]cc(c56)C[C@H]4N(C)C3)(C(C)C)C(=O)N12	129*	-15	11	+	153*	7	106*	128*
CCOC(=O)c1c(-n2c(C)cc(C=C3C(=O)NC(=S)NC3=O)c2C)sc2c1CCCC2	2	38	80*	-24	-6	-5	nt	nt
O=[N+]([O-])c1cccc(NP(=O)(Oc2ccccc2)Oc2ccccc2)c1	6	nt	nt	1	1	nt	nt	nt
Cc1cccc(-n2c(-c3cccs3)nc3ccccc3c2=O)c1	0	58*	46	4	2	-1	nt	nt
CCn1cc(C=C2C(=O)NC(=O)NC2=O)c2ccccc21	-14	nt	nt	148*	136*	nt	112*	123*
COC(=O)Cn1cc(C=C2C(=O)NC(=O)NC2=O)c2ccccc21	-17	nt	nt	-6	-5	nt	nt	nt
COc1ccc(OCC(=O)N2CCN(C(C)C)CC2)cc1	6	53*	6	3	7	-1	nt	nt
CN(CC#CCN1CCCC1)C(=O)c1cccc(Cl)c1	-2	nt	nt	9	5	nt	nt	nt
O=c1[nH]c(=O)n(-c2cccc(F)c2)c(O)c1/C=C1\C=Nc2ccccc21	-19	nt	nt	199*	160*	nt	154*	177*
O=c1[nH]c(O)c(/C=C2\C=Nc3ccc(OCc4ccccc4)cc32)c(=O)[nH]1	46*	nt	nt	188*	167*	nt	126*	153*
CN1CCN(C(=O)COc2ccc(S(=O)(=O)NC3CCCCC3)cc2Cl)CC1	-3	nt	nt	4	4	nt	nt	nt
CC1=C[C@@H]2c3cccc4[nH]cc(c34)C[C@H]2N(C)C1	118*	nt	nt	+	169*	nt	141*	163*
O=C(c1ccc2nc(-c3ccco3)c(-c3ccco3)nc2c1)N1CCC2(CC1)OCCO2	22	6	78*	69*	52*	4	34*	39
Cc1ccc(/C=C2\C(=O)NC(=S)N(c3ccc(F)cc3)C2=O)s1	-8	-24	29	21	15	0	nt	nt
COc1cc(C)cc2oc(=O)c(CC(=O)N3C[C@H]4C[C@@H](C3)c3cccc(=O)n3C4)c(C)c12	4	nt	nt	-1	2	nt	nt	nt
Cc1ccc2c(c1N)C(=O)c1ccccc1C2=O	-4	nt	nt	42*	47*	nt	nt	nt
O=[N+]([O-])c1cc(S(=O)(=O)c2ccc(O)c([N+](=O)[O-])c2)ccc1O	-3	-70	85*	47*	15	0	24	72*
COCCNC(=O)Cn1cc(/C=C2\C(=O)NC(=O)N(c3ccccc3F)C2=O)c2ccccc21	-15	nt	nt	-21	-11	nt	nt	nt
O=c1c2ccccc2nc(-c2cccs2)n1-c1ccccc1	6	-30	4	2	6	-5	nt	nt
COc1ccc(C(=O)N2CCC3(CC2)OCCO3)cc1	10	nt	nt	1	1	nt	nt	nt
